This note sets out measurements from PubChem BioAssay (NCI).

Structures are written as SMILES. This is part of a sample that, as a whole, favours compounds with a hit. Of some 83,000 tested, about 20% had one in any assay.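 In brief: 96-well plates, 48 h treatment, single concentration, percent growth endpoint.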 A number with no mark means an inactive call. Active and inactive are the calls of the source. Rule for the calls: active = growth percent below 10; inactive = the rest.

Test in all cases: NCI-60 one-dose screen, 48 h (100 = growth as untreated, 0 = no growth, -100 = all killed)
The subject of one experiment is RPMI-8226 leukemia. Conditions: 10 µM unless noted.
The subject of another experiment is OVCAR-8 ovarian. Conditions: 10 µM unless noted.
For a further experiment, the system named is OVCAR-5 ovarian. To be noted: 10 µM unless noted.
A further experiment relates to OVCAR-4 ovarian. To be noted: 10 µM unless noted.
For the next experiment, the system named is SK-OV-3 ovarian. To be noted: 10 µM unless noted.
The next experiment has as its system IGROV1 ovarian. To be noted: 10 µM unless noted.
The subject of a further experiment is OVCAR-3 ovarian. Conditions: 10 µM unless noted.
The test system of the next experiment is HS 578T breast. Conditions: 10 µM unless noted.
Another experiment deals with NCI/ADR-RES ovarian. To be noted: 10 µM unless noted.
Another experiment concerns T-47D breast. Conditions: 10 µM unless noted.
In another experiment the test system is BT-549 breast. Conditions: 10 µM unless noted.
The subject of a further experiment is MDA-MB-435 melanoma. Conditions: 10 µM unless noted.
The test system of the next experiment is SW-620 colon. To be noted: 10 µM unless noted.
In a further experiment the test system is MCF7 breast. To be noted: 10 µM.
Another experiment concerns HCT-116 colon. To be noted: 10 µM unless noted.
A further experiment deals with HCC-2998 colon. To be noted: 10 µM unless noted.
The subject of another experiment is KM12 colon. To be noted: 10 µM unless noted.

Regarding `FC(F)(F)c1cccc(Nc2nc3ccccc3nc2Nc2cccc(C(F)(F)F)c2)c1`, the growth in the experiment on RPMI-8226 leukemia was -30.9% (active); in the experiment with OVCAR-8 ovarian, -24.3% (active); with OVCAR-5 ovarian, 4.13% (active); in the experiment with OVCAR-4 ovarian it was 11.7%; with SK-OV-3 ovarian it was 32%; in the experiment on IGROV1 ovarian, -58.2% (active). Moreover, the growth is -29.7% (active) with OVCAR-3 ovarian; -4.37% (active) with HS 578T breast; 77.9% in the experiment on NCI/ADR-RES ovarian; -61.7% (active) in the experiment with T-47D breast; 7.74% (active) in the experiment with BT-549 breast; -71.8% (active) in the experiment with MDA-MB-435 melanoma. Also, the growth in the experiment on SW-620 colon was -26.9% (active); with MCF7 breast, -57% (active); with HCT-116 colon it was -41.7% (active); in the experiment on HCC-2998 colon it was -55.1% (active); with KM12 colon it was -37.2% (active).

`CCOc1ccc2c(c1)CN(Cc1ccc(Cl)cc1)CO2`: the growth is 43.3% in the experiment with RPMI-8226 leukemia; 34.1% in the experiment with OVCAR-8 ovarian; 90.9% with OVCAR-5 ovarian; -27.4% (active) in the experiment with OVCAR-4 ovarian; 13.5% with SK-OV-3 ovarian; 71% in the experiment with IGROV1 ovarian. The growth was 22.2% in the experiment with OVCAR-3 ovarian; -7.66% (active) with HS 578T breast; 43.7% in the experiment with NCI/ADR-RES ovarian; 52.4% in the experiment on T-47D breast; 112% in the experiment with BT-549 breast; 64.7% in the experiment with MDA-MB-435 melanoma. For the same molecule, the growth is 69.6% in the experiment with SW-620 colon; 59.4% in the experiment with MCF7 breast; 38.7% in the experiment with HCT-116 colon; 86.4% with HCC-2998 colon; 57.7% in the experiment on KM12 colon.

`COc1ccccc1C(=O)O/N=C(\N)Cc1cccc2ccccc12`: the growth is 73.4% in the experiment on RPMI-8226 leukemia; 78.6% with OVCAR-8 ovarian; 95.2% in the experiment with OVCAR-5 ovarian; 62.3% in the experiment with OVCAR-4 ovarian; 103% in the experiment on SK-OV-3 ovarian; 86.7% in the experiment with IGROV1 ovarian. In addition, the growth with OVCAR-3 ovarian was 4.24% (active); in the experiment with HS 578T breast, 97%; in the experiment with NCI/ADR-RES ovarian it was 69.8%; with T-47D breast, 93.3%; with BT-549 breast, 99.4%; in the experiment with MDA-MB-435 melanoma, 105%. Moreover, the growth in the experiment on SW-620 colon is 97.3%; in the experiment with MCF7 breast, 78.9%; in the experiment on HCT-116 colon, 81.5%; in the experiment on HCC-2998 colon it was 89.4%; in the experiment on KM12 colon it was 87.9%.

For `Cc1ccc2cc3c(N)c4c(C)ccc(C)c4nc3nc2c1`, the growth with RPMI-8226 leukemia is 34.3%; in the experiment with OVCAR-8 ovarian, 34.2%; in the experiment on OVCAR-5 ovarian it was 89.5%; with OVCAR-4 ovarian, 72.9%; in the experiment on SK-OV-3 ovarian, 93.3%; in the experiment on IGROV1 ovarian it was 75.8%. Besides, the growth in the experiment with OVCAR-3 ovarian was 81.3%; in the experiment on HS 578T breast, 70%; in the experiment with NCI/ADR-RES ovarian, 72.7%; in the experiment on T-47D breast it was 6.15% (active); with BT-549 breast, 53.9%; with MDA-MB-435 melanoma, -70.3% (active). Also, the growth in the experiment with SW-620 colon is 11.1%; in the experiment on MCF7 breast it was 37.9%; with HCT-116 colon it was 24.5%; in the experiment on HCC-2998 colon, 62%; with KM12 colon, 69.6%.

Turning to `COc1ccc(N)c(-c2cc3c(c4c2[nH]c2ccc(OC)cc24)CCCC3)c1`, the growth with RPMI-8226 leukemia is 68.5%; in the experiment on OVCAR-8 ovarian it was 87.4%; with OVCAR-5 ovarian, 95.5%; with OVCAR-4 ovarian, 93.3%; in the experiment with SK-OV-3 ovarian, 77.3%; in the experiment on IGROV1 ovarian it was 71.1%. Moreover, the growth with OVCAR-3 ovarian was 86.1%; with HS 578T breast, 85.9%; in the experiment on NCI/ADR-RES ovarian, 85.7%; in the experiment on T-47D breast it was 62.7%; in the experiment with BT-549 breast it was 74.6%; in the experiment on MDA-MB-435 melanoma, 93.6%. Further, the growth in the experiment with SW-620 colon is 83.3%; with MCF7 breast, 69.1%; in the experiment with HCT-116 colon, 58.4%; with HCC-2998 colon, 104%; in the experiment with KM12 colon, 80.2%.

For `COc1cc([C@@H]2NC(=O)NC(C)=C2C(=O)Nc2nc(-c3ccc(Cl)cc3)cs2)ccc1O`, the growth is 111% with RPMI-8226 leukemia; 102% in the experiment on OVCAR-8 ovarian; 100% with OVCAR-5 ovarian; 90.5% in the experiment on OVCAR-4 ovarian; 87.8% in the experiment on SK-OV-3 ovarian; 96.6% in the experiment with IGROV1 ovarian. Moreover, the growth was 111% in the experiment on OVCAR-3 ovarian; 101% with HS 578T breast; 97.2% with NCI/ADR-RES ovarian; 77.1% in the experiment with T-47D breast; 98.8% in the experiment with BT-549 breast; 104% in the experiment on MDA-MB-435 melanoma. In addition, the growth is 103% with SW-620 colon; 103% in the experiment on MCF7 breast; 99.3% with HCT-116 colon; 104% with HCC-2998 colon; 102% with KM12 colon.

In the case of `COc1ccc(N2C(=O)CC(c3cc(OC)c(OC)c(OC)c3)C3C2=NC(=O)N3C)cc1` (stereo unspecified), the growth in the experiment on RPMI-8226 leukemia was 119%; in the experiment on OVCAR-8 ovarian, 102%; with OVCAR-5 ovarian it was 102%; in the experiment on OVCAR-4 ovarian, 105%; in the experiment with SK-OV-3 ovarian, 108%; in the experiment with IGROV1 ovarian, 109%. The growth was 108% in the experiment on OVCAR-3 ovarian; 97.1% in the experiment with HS 578T breast; 109% with NCI/ADR-RES ovarian; 95.7% in the experiment with T-47D breast; 109% with BT-549 breast; 101% in the experiment with MDA-MB-435 melanoma. Besides, the growth in the experiment with SW-620 colon is 102%; in the experiment with MCF7 breast, 98.1%; in the experiment on HCT-116 colon, 106%; with HCC-2998 colon it was 117%; in the experiment on KM12 colon it was 105%.

Take `O=C(N/N=C/c1ccccc1Cl)C(=O)Nc1cccc(C(F)(F)F)c1`: the growth with RPMI-8226 leukemia was 93.9%; in the experiment with OVCAR-8 ovarian, 83%; in the experiment on OVCAR-5 ovarian, 97.4%; in the experiment on OVCAR-4 ovarian it was 101%; in the experiment on SK-OV-3 ovarian it was 102%; in the experiment on IGROV1 ovarian, 92.9%. The growth with OVCAR-3 ovarian is 115%; with HS 578T breast, 111%; in the experiment with NCI/ADR-RES ovarian it was 98.4%; with T-47D breast, 90.2%; in the experiment on BT-549 breast, 112%; in the experiment with MDA-MB-435 melanoma it was 98.4%. In addition, the growth was 104% in the experiment on SW-620 colon; 97.3% in the experiment on MCF7 breast; 92.1% with HCT-116 colon; 96.6% with HCC-2998 colon; 103% with KM12 colon.
